Reference: PubChem BioAssay (Tox21)
Values joined by “and” are separate entries in the source; they are usually repeats but may differ in a detail not shown here. Equal values may be shown once. Inconclusive results are not listed. Where a call stands in place of a potency, no number is given. Active and inactive are the calls of the source. The call rests on the fitted dose curve; in most records, active means well fitted cell-killing curve with a large enough effect in the repeat runs; inconclusive means weak or mixed curves, or effect the other way; inactive means flat fitted curve, though single readings scatter.

Assay: Nuclear factor erythroid 2-related factor 2/antioxidant responsive element (Nrf2/ARE) small molecule agonists: qHTS cell viability counter screen in human keratinocytes (AID 1919968); further: nearly all actives have a fitted effect of over 55% in size
In short: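 In human HaCaT keratinocytes stably expressing an ARE-driven luciferase, compound exposure lasted 23 h at 37 C under 5% CO2. Viable cells are quantified with a protease-based fluorogenic reagent (CellTiter-Fluor) read 1 h after addition.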
Potency means the concentration at half of the fitted maximal effect.

Compound | Potency
CN(C)c1nc(N(C)C)nc(N(C)C)n1 | inactive
N#Cc1ccccc1 | inactive
c1ccc2[nH]c(-c3cscn3)nc2c1 | inactive
C[C@]12C[C@H](O)[C@H]3[C@@H](CCC4=CC(=O)CC[C@@]43C)[C@@H]1CC[C@@H]2C(=O)CO | inactive
CCCCCCCCCCCCCC[N+](C)(C)C | 52.7 µM (active) and 38.5 µM (active) and 2.37 µM (active)
c1ccc(Nc2ccccc2)cc1 | inactive
Cc1ncc[nH]1 | inactive
CS(=O)(=O)OCCCCOS(C)(=O)=O | inactive
OCCOCCN1CCN(C(c2ccccc2)c2ccc(Cl)cc2)CC1 (centres undefined) | inactive
O=S(=O)(O)NC1CCCCC1 | inactive
O=C(O)c1cccc(C(=O)O)c1 | inactive
O=C(O)c1ccccc1 | inactive
Cc1cc(Cc2ccc(N)c(C)c2)ccc1N | inactive
O=[N+]([O-])c1cccc(Cl)c1 | inactive
Oc1ccc(Cc2ccccc2O)cc1 | inactive
Cc1c(N(C)C)c(=O)n(-c2ccccc2)n1C | inactive
Cc1ccc(S(=O)(=O)O)cc1 | inactive
CN(C)CCN(Cc1cccs1)c1ccccn1 | inactive
COC(=O)CCCC(=O)OC | inactive
CC(=O)CC(c1ccccc1)c1c(O)c2ccccc2oc1=O (centres undefined) | inactive

Compound | Potency
Nc1ccc2c(c1)C(=O)c1ccccc1C2=O | inactive
C[C@@H](O)[C@H]1C(=O)N2C(C(=O)O)=C(S[C@@H]3CN[C@H](C(=O)N(C)C)C3)[C@H](C)[C@H]12 | inactive
CCCCC(C=O)CC (centres undefined) | inactive
Nc1ccc(S(N)(=O)=O)cc1 | inactive
C=C[C@@]1(C)CC(=O)[C@]2(O)[C@@]3(C)[C@@H](O)CCC(C)(C)[C@@H]3[C@H](O)[C@H](OC(C)=O)[C@@]2(C)O1 | inactive
CCOC(N)=O | inactive
C=C(C)C(=O)OCC(C)O (centres undefined) | inactive
NC=O | inactive
CCCCOC(=O)c1ccc(O)cc1 | inactive
Nc1ccccc1[N+](=O)[O-] | inactive
C/C=C/C=C/C(=O)O | inactive
COc1cc([C@@H]2c3cc4c(cc3[C@H](O)[C@H]3COC(=O)[C@H]23)OCO4)cc(OC)c1OC | inactive
NCCOCCO | inactive
O=C1NS(=O)(=O)c2ccccc21 | inactive
COC(=O)C1CCC(C(=O)OC)CC1 (centres undefined) | inactive
Clc1ccc(Cl)c(Cl)c1Cl | inactive
O=C(O)c1cccnc1 | inactive
COc1ccc(O)cc1 | inactive
O=NO | inactive
